From the supplement of paper PMC6555819

How the values were obtained:
Assay in all cases: PBM binding z-score (relative to random genomic background probes); higher = stronger binding; sequences stand for … in GC…GCGATTGACAGCGTAGAATGAAGG
[1] = tested on: PPARg:RXRa DBDmut IVT, anti-RXR (DBD mutation: RXRa K156A/R161A, NR concentration 270 nM, RXRa partner concentration 90 nM)
Summary of the method: (§1)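 Each nuclear receptor dimer, without ligand, was incubated for 1 h on custom Agilent 4×180K protein-binding microarrays. Binding was detected with antibodies against each partner (one per run), and scanned fluorescence was regression-normalized. The binding z-scores are referenced to random human genomic background probes.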

[2] = tested on: PPARg:RXRa IVT, anti-PPARg (NR concentration 270 nM, RXRa partner concentration 90 nM)
Summary of the method: as §1

[3] = tested on: PPARg DBDmut:RXRa IVT, anti-PPARg (DBD mutation: PPARg1 K132A/R137A, NR concentration 270 nM, RXRa partner concentration 90 nM)
Summary of the method: as §1

[4] = tested on: PPARg DBDmut IVT, anti-PPARg (DBD mutation: PPARg1 K132A/R137A, NR concentration 270 nM)
Summary of the method: as §1

[5] = tested on: PPARg homodimer (NR concentration 180 nM)
Summary of the method: as §1

[6] = tested on: PXR:RXRa (NR concentration 270 nM, RXRa partner concentration 90 nM)
Summary of the method: as §1

[7] = tested on: PXR homodimer (NR concentration 270 nM)
Summary of the method: as §1

[8] = tested on: RARa:RXR (NR concentration 270 nM, RXRa partner concentration 90 nM)
Summary of the method: as §1

[9] = tested on: RARa homodimer (NR concentration 270 nM)
Summary of the method: as §1

[10] = tested on: RARb:RXRa (NR concentration 270 nM, RXRa partner concentration 90 nM)
Summary of the method: as §1

Sequence	PBM binding z-score [1]	PBM binding z-score [2]	PBM binding z-score [3]	PBM binding z-score [4]	PBM binding z-score [5]	PBM binding z-score [6]	PBM binding z-score [7]	PBM binding z-score [8]	PBM binding z-score [9]	PBM binding z-score [10]
GGAAGGAGGGCATTCGAGTTGATAGCATGGCGAT	3.26	2.42	-0.146	0.314	0.39	3.38	1.3	0.52	-0.113	1.56
AGTCAACGTTCATCTAGGTAACGTAAGATATGCT	0.5	1.94	0.919	0.334	0.649	-0.212	-0.489	0.244	-0.0246	0.796
TTTCAAAGTTCAAAGGTAACGTAAGTATCCACAC	0.271	2.61	1.49	1.37	3.4	5.62	4.59	6.38	1.45	4.99
TCGAGCAGGTTAGTCGGGGCATTCAGCCAACATA	0.239	0.431	-0.862	-0.407	-0.0263	0.125	-0.131	0.109	-0.676	0.557
CCTAGTTGGTTAAGGTCACACACGCTATAGGTAC	1.64	2.5	1.48	1.66	3.91	4.46	4.13	4.85	2.51	4.24
GCTTGAAGATCAAGGTTAAGAAAGACTAAGCTAA	-0.184	-0.042	0.0638	-0.723	-0.0355	0.112	-0.655	0.675	-0.598	0.778
CCTAATGGGCCAAAGGTCATTGATTCCAATGCTC	3.94	6.02	0.0676	-0.678	4.32	5.26	1.81	6.51	1.99	4.57
ACTAGCAGGCCAAGTTTGGGTCAGTCAAACAAAG	0.456	0.754	-0.643	-0.95	-0.103	0.0962	-0.463	0.649	-0.408	1.21
TCTAGCAGGCCAGACGGTCACTCAAGAGGTACGG	0.883	0.0624	-0.226	-0.934	-0.417	-0.727	-0.716	-0.457	-0.452	1.04
AGAAGGAGGTTAAGATCAGGGAAACAGAATACAT	1.24	1.78	1.73	0.272	2.06	1.5	1.36	1.51	1.44	1.85
CCTAGTTGGTCAAGGACACACACGCTATAGGTAC	1.07	1.39	0.248	-0.0353	0.735	0.0768	0.977	1.06	1.89	1.51
TTTTGTAGATCAACAGGAGGTTAAGAAAGATCGA	1.26	1.98	1.18	1.43	0.903	0.932	0.512	1.34	1.05	0.73
ACAGACAGGTGAGTGAAAGTAACTCAGCTGGACG	0.546	0.438	-0.222	0.175	-1.05	-0.413	-0.648	0.2	-0.554	0.304
CCGACTGGGGCAAGGGTACCATAACGCACAGCCA	2.26	3.6	0.123	-0.113	0.601	-0.478	-0.439	-0.197	-0.395	0.933
TCATATAGGTAAAGGTGAAAGTGGAACGATATGA	3.98	4.19	1.25	1.26	1.46	1.17	0.224	2.26	0.548	2.13
CGTCCAAGCTCAGAGAGGTCAGTGAATGCCGAGT	0.269	0.153	-0.648	-1.03	2.06	2.96	0.893	2.85	0.843	2.82
